The values below come from the supplement of paper PMC4371806.

In all, about 1,600 compounds were measured (“plate-normalized OD600 growth (mean of duplicates)”: median about 0.31, lowest 2% from about 0.23 on). The entries come from a sample that favours the lowest values as a whole.

The subject of this test is Escherichia coli BW25113. The experiment in a line: plate-normalized OD600 growth (mean of duplicates) (OD600 (normalized)); higher = more growth (less inhibition). Particulars: 10 µM. The procedure:
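E. coli BW25113 in LB (100 µl, 96-well, no shaking) was exposed to 10 µM of each compound (here the ChemBridge subset of a ~30,000-member library) and grown at 37°C for 24 h or 15°C for 48 h, in duplicate. Growth was read as OD600 and the duplicate ODs were normalized across screening plates to correct plate-to-plate variation.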

On to `N#C/C(=C\c1ccc(Br)o1)c1nc(-c2ccccc2)cs1`, for which the “plate-normalized OD600 growth” value worked out at 0.246 (temperature: 15°C, 48 h) and 0.6 (temperature: 37°C, 24 h).
For `COc1ccc(CN2CCCN(C)CC2)c(OC)c1`, the “plate-normalized OD600 growth” value reads like this: (temperature: 15°C, 48 h) 0.25; (temperature: 37°C, 24 h) 0.619.
For the compound `CC1(C)CC(=O)c2c(CC3CC(=O)NC(=O)C3)noc2C1`, the “plate-normalized OD600 growth” value (temperature: 15°C, 48 h) was found to be 0.222 and the “plate-normalized OD600 growth” value (temperature: 37°C, 24 h) was 0.614.
For `Nc1ccc(Br)cc1-c1nc2ccccc2[nH]c1=O`, in that order: 0.254 and 0.608.
Turning to `O=[N+]([O-])c1ccc(CNC2CCCC2)cc1`, the “plate-normalized OD600 growth” value was 0.254 (temperature: 15°C, 48 h) and 0.621 (temperature: 37°C, 24 h).
With `CCCCOc1ccc(C2(C)CC(=O)NC2=O)cc1` (centres undefined), the “plate-normalized OD600 growth” value (temperature: 15°C, 48 h) was determined as 0.258 and the “plate-normalized OD600 growth” value (temperature: 37°C, 24 h) came to 0.634.
As for `O=C(Nc1ccc(F)cc1F)c1cccc(Br)c1`, the “plate-normalized OD600 growth” value is, setting by setting: (temperature: 15°C, 48 h) 0.259; (temperature: 37°C, 24 h) 0.605.
Take `Cc1ccc(N2C(=O)CC(N3CCN(c4ccc([N+](=O)[O-])cc4)CC3)C2=O)c(C)c1` (centres undefined): the “plate-normalized OD600 growth” value reads like this: (temperature: 15°C, 48 h) 0.218; (temperature: 37°C, 24 h) 0.612.
For `Cc1ccc(OCCCCc2c(C)n[nH]c2C)cc1`, the “plate-normalized OD600 growth” value came out at 0.276 (temperature: 15°C, 48 h) and 0.62 (temperature: 37°C, 24 h).
The matching figures for `O=C(CN1CCCCC1)NC12CC3CC(CC(C3)C1)C2`: 0.274 and 0.65.
In the case of `O=C(Nc1cccc([N+](=O)[O-])c1)c1cc(S(=O)(=O)Nc2ccccc2)ccc1Cl`, the “plate-normalized OD600 growth” value reads like this: (temperature: 15°C, 48 h) 0.256; (temperature: 37°C, 24 h) 0.621.
Take `Cc1cc(C)c(C2C(C#N)=C(N)Oc3n[nH]c(C)c32)c(C)c1` (centres undefined): the “plate-normalized OD600 growth” value turned out to be 0.218 (temperature: 15°C, 48 h) and 0.621 (temperature: 37°C, 24 h).
For `CC1CCCC(C)N1C(=O)Cc1ccccc1` (centres undefined), in that order: 0.233 and 0.611.
For `CCCC(=O)NC(c1ccccc1)c1ccccc1`, in that order: 0.265 and 0.637.
The matching figures for `CCc1ccccc1NS(=O)(=O)c1ccc(F)cc1`: 0.21 and 0.618.
Turning to `CC(=O)c1c(C)[nH]n(-c2ccccc2)c1=O`, the “plate-normalized OD600 growth” value is, setting by setting: (temperature: 15°C, 48 h) 0.252; (temperature: 37°C, 24 h) 0.618.
For `CC1(C)CC(=O)C2=C(C1)Nc1ccccc1NC2c1ccc([N+](=O)[O-])s1` (centres undefined), the “plate-normalized OD600 growth” value reads like this: (temperature: 15°C, 48 h) 0.231; (temperature: 37°C, 24 h) 0.604.
For `c1ccc2c(c1)CCN(Cc1ccncc1)C2`, in that order: 0.236 and 0.651.
The matching figures for `Nc1ccc(Cl)cc1SCC(=O)O`: 0.242 and 0.599.
Regarding `O=[N+]([O-])c1ccc(N2CCN(Cc3ccc(Br)s3)CC2)cc1`, the “plate-normalized OD600 growth” value is, setting by setting: (temperature: 15°C, 48 h) 0.242; (temperature: 37°C, 24 h) 0.58.
The matching figures for `Fc1ccc(CN2CCN(c3ncccn3)CC2)cc1`: 0.253 and 0.629.
The matching figures for `Cc1ccccc1C(=O)Nc1ccc(Br)cc1`: 0.282 and 0.631.
On to `O=C(O)CSc1cccc(C(=O)Nc2ccc(Br)cc2)c1`, for which the “plate-normalized OD600 growth” value runs as follows: (temperature: 15°C, 48 h) 0.249; (temperature: 37°C, 24 h) 0.611.
For `CC(C)(C)C(=O)ON1C(=O)c2ccccc2C1=O`, the “plate-normalized OD600 growth” value is, setting by setting: (temperature: 15°C, 48 h) 0.25; (temperature: 37°C, 24 h) 0.616.
The matching figures for `CCOc1ccc(Nc2nc(-c3ccc(C)c(C)c3)cs2)cc1`: 0.248 and 0.605.
The matching figures for `Cc1nnc(Sc2ccc(C=O)o2)s1`: 0.227 and 0.604.
The matching figures for `Cc1nn(-c2ccccc2)c(N2CCCCC2)c1C=O`: 0.266 and 0.62.
`CCOC(=O)N1CCN(Cc2ccc(N(C)C)cc2)CC1`: the “plate-normalized OD600 growth” value turned out to be 0.219 (temperature: 15°C, 48 h) and 0.58 (temperature: 37°C, 24 h).
For `CCOC(=O)N1CCN(Cc2ccccc2Cl)CC1`, in that order: 0.244 and 0.621.
For `N#Cc1ccc(-c2cccs2)[nH]c1=O`, the “plate-normalized OD600 growth” value is, setting by setting: (temperature: 15°C, 48 h) 0.236; (temperature: 37°C, 24 h) 0.644.
For `COc1ccc(Nc2nc(-c3ccc(F)cc3F)cs2)cc1`, in that order: 0.251 and 0.633.
As for `CC1(C)CC(=O)C=C(Nc2ccc(F)c(F)c2)C1`, the “plate-normalized OD600 growth” value worked out at 0.247 (temperature: 15°C, 48 h) and 0.617 (temperature: 37°C, 24 h).
The matching figures for `c1ccc(CCCN2CCOCC2)cc1`: 0.251 and 0.615.
Take `NC(=O)CCC(=O)NC12CC3CC(CC(C3)C1)C2`: the “plate-normalized OD600 growth” value was determined as 0.227 (temperature: 15°C, 48 h) and 0.599 (temperature: 37°C, 24 h).
For `CC1(C)CC(=O)C2=C(C1)Nc1ccccc1NC2c1ccc(Br)cc1` (centres undefined), in that order: 0.275 and 0.627.
The matching figures for `Clc1ccc(-c2csc(Nc3ccc4c(c3)OCO4)n2)cc1`: 0.24 and 0.61.
Consider `COc1cc(C(=O)n2c(C)nc3ccccc32)cc(OC)c1OC`, for which the “plate-normalized OD600 growth” value was found to be 0.246 (temperature: 15°C, 48 h) and 0.616 (temperature: 37°C, 24 h).
For `Cc1ccc(OCCCNC(C)(C)C)cc1`, in that order: 0.244 and 0.608.
For `Cc1ccccc1CN(C)C1CCN(C)CC1`, in that order: 0.256 and 0.628.
In the case of `N#CCCS(=O)(=O)c1ccc(Br)cc1`, the “plate-normalized OD600 growth” value by setting is: (temperature: 15°C, 48 h) 0.258; (temperature: 37°C, 24 h) 0.63.
As for `CN1CCN(C(=O)CC(c2ccccc2)c2ccccc2)CC1`, the “plate-normalized OD600 growth” value (temperature: 15°C, 48 h) was determined as 0.253 and the “plate-normalized OD600 growth” value (temperature: 37°C, 24 h) is 0.62.
Take `Cc1ccc(C(C)NC(=O)c2ccccc2)c(C)c1` (centres undefined): the “plate-normalized OD600 growth” value amounted to 0.267 (temperature: 15°C, 48 h) and 0.619 (temperature: 37°C, 24 h).
For the compound `C=C(C)CN(CC)C1CCN(C(C)=O)CC1`, the “plate-normalized OD600 growth” value by setting is: (temperature: 15°C, 48 h) 0.226; (temperature: 37°C, 24 h) 0.627.
For `Cc1ccsc1CN1CCN(c2ccc([N+](=O)[O-])cc2)CC1`, in that order: 0.256 and 0.634.
The matching figures for `Nc1nc(-c2ccco2)nc(-c2ccco2)n1`: 0.272 and 0.646.
For `COc1cc(C)c(N)cc1C(C)C`, in that order: 0.226 and 0.6.
`CC(c1ccccc1)N1CCC(=O)C2=C1CCCC2` (centres undefined): the “plate-normalized OD600 growth” value runs as follows: (temperature: 15°C, 48 h) 0.241; (temperature: 37°C, 24 h) 0.604.
The matching figures for `c1ccc(CCN2CCN(c3ccccc3)CC2)cc1`: 0.227 and 0.62.
The matching figures for `O=[N+]([O-])c1ccccc1CNC1C2CC3CC(C2)CC1C3` (centres undefined): 0.238 and 0.612.
As to `CCSc1sc(CC)cc1C(N)=O`, the “plate-normalized OD600 growth” value runs as follows: (temperature: 15°C, 48 h) 0.239; (temperature: 37°C, 24 h) 0.621.
Turning to `CCN(CCN(C)C)C1CCCCCC1`, the “plate-normalized OD600 growth” value stood at 0.26 (temperature: 15°C, 48 h) and 0.618 (temperature: 37°C, 24 h).
Take `Cc1nc(N)sc1-c1csc(Nc2ccc(O)cc2)n1`: the “plate-normalized OD600 growth” value runs as follows: (temperature: 15°C, 48 h) 0.239; (temperature: 37°C, 24 h) 0.621.
As for `Cn1cc(/C=C/c2nc3ccccc3c(=O)[nH]2)c2ccccc21`, the “plate-normalized OD600 growth” value was 0.248 (temperature: 15°C, 48 h) and 0.604 (temperature: 37°C, 24 h).
Turning to `c1ccc(CCN2CCC(N3CCOCC3)CC2)cc1`, the “plate-normalized OD600 growth” value is, setting by setting: (temperature: 15°C, 48 h) 0.239; (temperature: 37°C, 24 h) 0.618.
The matching figures for `COc1ccccc1N1C(=O)CC(N2CCN(c3ccc([N+](=O)[O-])cc3)CC2)C1=O` (centres undefined): 0.282 and 0.637.
Consider `c1ccc(OCCCCN2CCCCC2)cc1`, for which the “plate-normalized OD600 growth” value reads like this: (temperature: 15°C, 48 h) 0.241; (temperature: 37°C, 24 h) 0.621.
The matching figures for `CCCCOc1ccc(CN2CCN(CCOCCO)CC2)cc1`: 0.216 and 0.626.
For `COc1ccc(NC(=O)c2ccccc2OC)cc1OC`, in that order: 0.248 and 0.615.
For `CCCc1noc2c1C(=O)CC(C)(C)C2`, in that order: 0.261 and 0.622.
Take `Cc1onc(-c2ccccc2Cl)c1C(=O)NCc1ccc2c(c1)OCO2`: the “plate-normalized OD600 growth” value by setting is: (temperature: 15°C, 48 h) 0.261; (temperature: 37°C, 24 h) 0.619.
The matching figures for `NS(=O)(=O)c1ccc(-c2ccc(C=O)o2)cc1`: 0.227 and 0.612.
With `O=C(O)Cn1c2ccccc2c2cc([N+](=O)[O-])ccc21`, the “plate-normalized OD600 growth” value (temperature: 15°C, 48 h) was determined as 0.226 and the “plate-normalized OD600 growth” value (temperature: 37°C, 24 h) amounted to 0.625.
The matching figures for `O=[N+]([O-])c1ccc2[nH]c3c(c2c1)CCCC3NC1CCN(CCc2ccccc2)CC1` (centres undefined): 0.249 and 0.578.
For `CCCCOC(=O)Nc1nnc(CCc2ccccc2)s1`, in that order: 0.265 and 0.623.
Consider `COc1ccc(CNC2C3CC4CC(C3)CC2C4)c(OC)c1` (centres undefined), for which the “plate-normalized OD600 growth” value (temperature: 15°C, 48 h) worked out at 0.224 and the “plate-normalized OD600 growth” value (temperature: 37°C, 24 h) is 0.615.
For `Cc1[nH]nc2c1C(c1ccccc1I)C(C#N)=C(N)O2` (centres undefined), in that order: 0.233 and 0.613.
With `Cc1ccccc1OCCCCN1CCCCC1`, the “plate-normalized OD600 growth” value by setting is: (temperature: 15°C, 48 h) 0.265; (temperature: 37°C, 24 h) 0.623.
For `NS(=O)(=O)c1ccc(NC(=O)c2ccccc2Cl)cc1`, in that order: 0.24 and 0.604.
The matching figures for `COc1ccc(CN2CCCN(C)CC2)cc1Br`: 0.229 and 0.632.
For `O=C(Nc1ccncc1)c1ccc(Cl)cc1Cl`, in that order: 0.263 and 0.623.
As to `[O-][n+]1onc2c(-c3ccccc3)nnc(-c3ccccc3)c21`, the “plate-normalized OD600 growth” value came out at 0.254 (temperature: 15°C, 48 h) and 0.616 (temperature: 37°C, 24 h).
As for `Cc1cc(C)n(-c2nc(-c3ccc(F)cc3)cs2)n1`, the “plate-normalized OD600 growth” value (temperature: 15°C, 48 h) was 0.254 and the “plate-normalized OD600 growth” value (temperature: 37°C, 24 h) came to 0.625.
